This note sets out measurements from PubChem BioAssay AID1376 (SRMLSC, 2008).

Out of some 220,000 compounds screened, about 530 (0.24%) were called active. Shown is part of a subset that was picked to be rich in actives. Measured potencies and affinities stand elsewhere. Values without a mark were called inactive. Cut-off read from the data, not from the text of the source: active = inhibition above about 13%; inconclusive = no clear call, values can overlap the other calls; inactive = below that.

In this test the target is Bifunctional protein GlmU (Mycobacterium tuberculosis (strain ATCC 25618 / H37Rv)) (UniProt P9WMN3). In words: inhibition of mycobacterial GlmU enzyme – biochemical, glucosamine-1-phosphate acetyltransferase (AID 1376).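 Note: 0% = complete reaction with vehicle and 100% = reaction without substrate.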 The note with it: M. tuberculosis GlmU acetyltransferase enzyme assay; hits give high values;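 tested at 30 µM in the primary screen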.
Sequence of Bifunctional protein GlmU (Mycobacterium tuberculosis (strain ATCC 25618 / H37Rv)) (P9WMN3 whole entry, looked up): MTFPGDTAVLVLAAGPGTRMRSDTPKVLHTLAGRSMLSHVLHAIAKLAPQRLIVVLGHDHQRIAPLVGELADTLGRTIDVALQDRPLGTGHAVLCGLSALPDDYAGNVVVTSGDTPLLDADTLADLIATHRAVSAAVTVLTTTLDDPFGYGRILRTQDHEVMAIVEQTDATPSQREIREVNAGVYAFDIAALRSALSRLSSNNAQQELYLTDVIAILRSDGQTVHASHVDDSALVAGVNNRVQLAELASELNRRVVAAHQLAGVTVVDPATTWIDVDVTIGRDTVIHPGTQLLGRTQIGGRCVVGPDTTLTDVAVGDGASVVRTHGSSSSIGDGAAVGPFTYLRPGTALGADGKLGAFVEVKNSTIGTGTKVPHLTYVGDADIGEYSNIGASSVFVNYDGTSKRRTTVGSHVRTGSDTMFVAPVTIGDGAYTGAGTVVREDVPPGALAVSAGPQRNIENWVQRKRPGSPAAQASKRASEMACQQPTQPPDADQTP
Regarding `Cn1c(SCc2ccccc2)nnc1-c1cnccn1`, the inhibition (as a rule, the drop in the measured response relative to a control, in per cent) is -1.68%.
Consider `CSc1ccccc1C(=O)C1CCCN(Cc2ccn[nH]2)C1` (configuration not stated), for which the inhibition is 10.5%.
Next, `O=[N+]([O-])c1ccc(O)c(/C=N/Nc2nc3ccccc3[nH]2)c1`: 2.26%; `C#CCCOC(=O)N1C2=NC(C(=O)OC)=C(C(=O)OC)[C@@H]3N(CC=C)c4ccccc4[C@]23C[C@H]1C(=O)OC`: -1.18%; `COc1ccc(OC)c(C(c2c(O)c3ccccc3oc2=O)c2c(C)n(C)n(-c3ccccc3)c2=O)c1` (configuration not stated): 13.2% (active).
With `CCc1sc(-c2ccccc2)nc1C(=O)OC` the figure was -3.08%; with `COc1cc(/C=C2\SC(=Nc3ccc(O)cc3)NC2=O)cc(OC)c1OC`, -1.9%; with `CC(C)(C)NCC(O)Cn1cc(C=O)c2ccccc21` (configuration not stated), 1.11%.
For `Cc1ccc(-c2nnc(CSc3nnc(COc4ccccc4)n3-c3ccc(C)cc3)o2)cc1`, the inhibition is 2.51%.
Regarding `COc1ccc(OC)c(NC(=O)c2ccccc2NC(=O)c2ccco2)c1`, the inhibition was 4.28%.
With `Cc1ccc(OCC(=O)Nc2ccc3c(c2)OCO3)c(C)c1` the figure was 7.84%; with `O=C(/C=C/NNC(=O)c1ccccc1)c1ccc(Br)cc1`, -1.06%.
For the molecule `Cc1ccc(CN2C(=O)N/C(=C/c3ccc(-c4ccc(C(=O)O)cc4)o3)C2=O)cc1`, the inhibition was 4.7%.
With `COc1ccc(-c2cc3nc(-c4ccccc4)cc(N4CCC5(CC4)OCCO5)n3n2)cc1` the figure was 5.97%.
With `O=C(O)C(c1ccccc1)c1ccccc1` the figure was 4.26%.
For the molecule `O=C1NC(=O)N(c2cccc(Cl)c2)C(=O)/C1=C\c1ccc(Sc2nc3ccccc3[nH]2)o1`, the inhibition is 22.4%.
Next, `CC1(C)CC(=O)C(C=Nc2ccc(Cl)cn2)=C(O)C1`: 13.9% (active); `Cc1[nH]c2ccccc2c1C(=O)COC(=O)CCS(=O)(=O)c1ccccc1Cl`: 0.91%.
For the molecule `O=C(O)c1ccc2c(c1Sc1ccccc1)C(=O)c1ccccc1C2=O`, the inhibition was 7.96%.
With `O=C1NC(=Nc2ccccc2)S/C1=C\C=C\c1ccco1` the figure was 14.8% (active); with `COC(=O)c1c(NC(=O)C2COc3ccccc3O2)sc2c1CCN(C(C)=O)C2` (configuration not stated), 2.68%.
With `CCS(=O)(=O)NCCNc1ccc([N+](=O)[O-])cc1` the figure was 1.84%.
With `CCOc1cc(/C=N/N=C2/NC(=O)C(CC(=O)O)S2)ccc1OS(=O)(=O)c1ccc(C)cc1` (configuration not stated), the inhibition is 13.1% (active).
Regarding `O=C(O)c1cccc(N2C(=O)/C(=C/c3ccc(SCc4ccc(Cl)cc4)o3)SC2=S)c1`, the inhibition was 33.7% (active).
Next, `Cc1ccccc1-c1nnc(SCC#N)o1`: 5.25%; `Cn1c(SCC(=O)N/N=C/C=C\c2ccco2)nc2ccccc21`: -4.83%; `Cc1ccc(N=CC2=C(O)CC(C)(C)CC2=O)nc1`: 0.57%.
